Results taken from PubChem BioAssay (NCATS).
Results filed as inconclusive are left out. Values without a mark were called inactive. Activity calls are given as the source filed them. Calls follow the shape of the dose curve; as a rule, active = well fitted cell-killing curve with a large enough effect; inconclusive = small, poorly fitted or top-dose-only effect, or effect the other way; inactive = no such curve, though single readings can be large or run the other way.

Experiment: Quantitative High-Throughput drug screen in 47 multiple myeloma cell lines against the NCATS MIPE library collection: Karpas620_DSMZ cell viability assay (AID 1918959); also: nearly all actives have a fitted effect of over 30% in size
Conditions: Karpas620 myeloma viability, CellTiter-Glo ATP luminescence, 48 h; series mostly up to 45.8 µM; viability (% of DMSO): at the top concentration
From the text: PI: Beverly A. Mock Ph.D.
Laboratory of Cancer Biology and Genetics,
Center for Cancer Research, National Cancer Institute,
National Institute of Health, Bethesda, Maryland
Drug resistance and disease progression are common in multiple myeloma (MM) patients, underscoring the need for new therapeutic combinations. […] We hypothesized that effective combinations would reduce MYC expression and enhance p16 activity. […] These preclinical data identify potentially useful drug combinations for evaluation in drug-resistant MM and reveal potential mechanisms of combined drug sensitivity.
Described herein is the primary MIPE qHTS used to cherrypick compounds. Validated compounds were then further tested for potential synergistic activiy.
[1] Peat TJ, Gaikwad SM, Dubois W, Gyabaah-Kessie N, Zhang S, Gorjifard S, Phyo Z, Andres M, Hughitt VK, Simpson RM, Miller MA, Girvin AT, Taylor A, Williams D, D'Antonio N, Zhang Y, Rajagopalan A, Flietner E, Wilson K, Zhang X, Shinn P, Klumpp-Thomas C, McKnight C, Itkin Z, Chen L, Kazandijian D, Zhang J, Michalowski AM, Simmons JK, Keats J, Thomas CJ, Mock BA. Drug combinations identified by high-throughput screening promote cell cycle transition and upregulate Smad pathways in myeloma. Cancer Lett. 2023 Aug 1;568:216284. doi: 10.1016/j.canlet.2023.216284. Epub 2023 Jun 24. PMID: 37356470; PMCID: PMC10408729.
SEQUENCE No. (e.g., 1, 2, 3, etc.); […] (e.g., Cells, Incubation, Reagent, etc.); VALUE and DESCRIPTION.
1; Cells; 5 uL; white, solid bottom 1536-well Greiner assay plate.
2; Compounds; 23 nL; Kalypsis pin tool (Wako USA) equipped with a 1536-well pin head to transfer to the assay plates.
3; Incubation; 48 hours; 37C incubation.
4; Reagent;5uL; CellTiter Glo (Promega).
5; Detector; 425V; Luminescence; Viewlux PerkinElmer.
NOTES (numbers refer to Sequence numbers above)
1. The cell-based screening methods employed in this study were like those previously published. Briefly, the corresponding myeloma cell lines were screened in 1,536-well plates with 500 cells, 5-uL per well for inhibition of cell viability (assessed by measuring ATP levels with CellTiterGlo).
2. NCATS MIPE 4.0 library of approved and investigational drugs were added using the Kalypsis pin tool. Wells treated with DMSO only for 100% viability and media only wells for 0% viability were used as controls.
3. The assay plates were covered and incubated for 48 hours in a 37C, 5% CO2 incubator with controlled humidity.
4. After 48 hours, CellTilter-GloTM luminescent substrate mix (Promega) reagent was added to the assay plate and plates we incubated for 5 min at room temperature.
5. Signal was measured as median relative luminescence units on a ViewLux (PerkinElmer) multiplate reader.
[1] Heske CM, Davis MI, Baumgart JT, Wilson K, Gormally MV, Chen L, Zhang X, Ceribelli M, Duveau DY, Guha R, Ferrer M, Arnaldez FI, Ji J, Tran HL, Zhang Y, Mendoza A, Helman LJ, Thomas CJ. Matrix Screen Identifies Synergistic Combination of PARP Inhibitors and Nicotinamide Phosphoribosyltransferase (NAMPT) Inhibitors in Ewing Sarcoma. Clin Cancer Res. 2017 Dec 1;23(23):7301-7311. doi: 10.1158/1078-0432.CCR-17-1121. Epub 2017 Sep 12. PMID: 28899971; PMCID: PMC6636827.
Potency is read from the fitted curve at half-maximal effect.

Row | Structure (SMILES) | viability (% of DMSO) | Potency
1 | O=C(CN1C(=O)C2(CCCC2)NC[C@H]1c1cc(F)cc(F)c1)Nc1ccc2c(c1)C[C@@]1(C2)C(=O)Nc2ncccc21 | 116% | 
2 | Nc1nc(=O)n([C@H]2CSC(CO)O2)cc1F (stereo not given in full) | 113% | 
3 | CC(C=CC=C(C)C=CC1=C(C)CCCC1(C)C)=CC=CC=C(C)C=CC=C(C)C=CC1=C(C)CCCC1(C)C |  | 20.9 µM (active)
4 | O=C(Nc1nnc(-c2ccco2)o1)c1cc(-c2ccccc2)nc2ccccc12 |  | 20.9 µM (active)
5 | O=C1NC(=O)C(=Cc2ccc3nccc(-c4ccncc4)c3c2)S1 |  | 0.296 µM (active)
6 | COc1cccc2c1C(=O)c1c(O)c3c(c(O)c1C2=O)C[C@@](O)(C(C)=O)C[C@H]3O[C@H]1C[C@H](N)[C@H](O)[C@H](C)O1 |  | 0.0662 µM (active)
7 | C=CC[C@@H]1C=C(C)C[C@H](C)C[C@H](OC)[C@H]2O[C@@](O)(C(=O)C(=O)N3CCCC[C@H]3C(=O)O[C@H](C(C)=C[C@@H]3CC[C@H](O)[C@H](OC)C3)[C@@H](C)[C@@H](O)CC1=O)[C@@H](C)C[C@@H]2OC |  | 1.48 µM (active)
8 | CN(N=O)C(=O)N[C@H]1C(O)OC(CO)[C@@H](O)[C@H]1O (stereo not given in full) | 102% | 
9 | CN1CCCN(C(=O)c2cccc(-c3ccc(C=C4C(=O)Nc5ccc(Cl)cc54)o3)c2)CC1 |  | 9.35 µM (active)
10 | C[C@@H]1CC[C@@]2(OC1)OC1CC3C4CC=C5CC(O)CCC5(C)C4CCC3(C)C1[C@@H]2C (stereo not given in full) | 115% | 
11 | CC(C)C[C@H](NC(=O)CNC(=O)c1cc(Cl)ccc1Cl)B1OC(=O)CC(CC(=O)O)(C(=O)O)O1 (stereo not given in full) |  | 0.0526 µM (active)
12 | N=c1ccn2c(n1)O[C@H]1[C@@H](O)[C@@H](CO)O[C@H]12 |  | 16.6 µM (active)
13 | CC(C=CC1=C(C)CCCC1(C)C)=CC=CC(C)=CC(=O)Nc1ccc(O)cc1 |  | 6.05 µM (active)
14 | CCN(CC)Cc1ccc2cc(COC(=O)Nc3ccc(C(=O)NO)cc3)ccc2c1 |  | 0.833 µM (active)
15 | COc1cc(C)c(C=CC(C)=CC=CC(C)=CC(=O)O)c(C)c1C |  | 7.43 µM (active)
16 | CCCCCCCCc1ccc(CCC(N)(CO)CO)cc1 |  | 8.33 µM (active)
17 | C=C1C[C@@]2(O)O[C@@]3(C[C@H]2C(C)C)[C@H](C)CC[C@H]13 | 94.6% | 
18 | NC(=O)N1CCC(CC(=O)N2CCC([C@H]3c4ncc(Br)cc4CCc4cc(Cl)cc(Br)c43)CC2)CC1 |  | 14.8 µM (active)
19 | Oc1ccc([C@@H]2Oc3ccc(O)cc3[C@@H]3CCC[C@@H]32)cc1 | 98.8% | 
20 | O=C(O)C(=O)Nc1cccc(C2=NN=N[N]2)c1 | 112% | 

Row | Structure (SMILES) | viability (% of DMSO) | Potency
21 | C[C@H](NCc1ccc2c(c1)nc(NC(=O)c1ccc(-c3cn[nH]c3)s1)n2CCc1ccccc1)C(C)(C)C |  | 0.743 µM (active)
22 | Cc1ccccc1C(=O)Nc1ccc(C(=O)N2CCCC(O)c3cc(Cl)ccc32)c(C)c1 (stereo not given) | 86% | 
23 | C[C@@H]1C(=O)O[C@H]2CC34[C@H]5C[C@@H](C(C)(C)C)C36[C@H](OC(=O)[C@@H]6O)O[C@@]4(C(=O)O5)[C@]21O (stereo not given in full) | 144% | 
24 | CCCCCCCCCCCCc1ccc(S(=O)(=O)Nc2nncs2)cc1 | 101% | 
25 | CC(=O)[C@]1(O)Cc2c(O)c3c(c(O)c2[C@@H](O[C@H]2C[C@H](N)[C@@H](O)[C@H](C)O2)C1)C(=O)c1ccccc1C3=O |  | 2.09 µM (active)
26 | Cc1coc2c1C(=O)C(=O)c1c-2ccc2c(C)cccc12 |  | 6.62 µM (active)
27 | CCc1ccc(C(=O)Nc2cc(CN3CCN(C)CC3)cc(C(F)(F)F)c2)cc1C#Cc1cnc2ccnn2c1 |  | 5.26 µM (active)
28 | COc1ccc(Nc2nccc(NCCO)n2)cc1 | 87.9% | 
29 | COc1cc(OC)cc(-c2ccc3ncc4ccc(=O)n(-c5ccc(N6CCNCC6)c(C(F)(F)F)c5)c4c3c2)c1 |  | 4.69 µM (active)
30 | C[N+](C)([O-])CCNc1ccc(NCC[N+](C)(C)[O-])c2c1C(=O)c1c(O)ccc(O)c1C2=O | 130% | 
31 | Cc1noc(-c2ccc(CSCCC(=O)O)cc2)c1NC(=O)OC(C)c1ccccc1Cl (stereo not given) | 78.7% | 
32 | O=C(O)[C@H](CC(=O)N1C[C@@H]2CCCC[C@H]2C1)Cc1ccccc1 | 130% | 
33 | NC(=O)Nc1cc(-c2ccc(CN3CCOCC3)cc2)sc1C(N)=O |  | 6.62 µM (active)
34 | CC1=C(C(=O)Nc2cc3cn[nH]c3cc2F)C(c2ccc(Cl)cc2F)N=C(c2ccnc(Cl)c2)N1 (stereo not given) |  | 18.7 µM (active)
35 | Cc1onc(-c2ccccc2)c1C(=O)N[C@@H]1C(=O)N2[C@@H](C(=O)O)C(C)(C)S[C@@H]12 | 112% | 
36 | C[C@]12C=CC(=O)N[C@@H]1CC[C@H]1[C@H]3CC[C@@H](C(=O)Nc4cc(C(F)(F)F)ccc4C(F)(F)F)[C@@]3(C)CC[C@@H]12 | 96.7% | 
37 | C=CCNc1c(O)cc2c(O)c1C[C@@H](C)C[C@H](OC)[C@@H](O)[C@@H](C)C=C(C)[C@H](OC(N)=O)[C@@H](OC)C=CC=C(C)C(=O)N2 |  | 1.18 µM (active)
38 | CCS(=O)(=O)Nc1ccc2[nH]c(O)c(C(=Nc3ccc(CN4CCCCC4)cc3)c3ccccc3)c2c1 |  | 1.48 µM (active)
39 | O=C1c2cccc(O)c2C(=O)c2c(O)cc(CO)cc21 | 97.2% | 
40 | C=C(C)[C@@H]1CC[C@]2(C)CC[C@]3(C)[C@H](CC[C@@H]4[C@@]5(C)CC[C@H](O)C(C)(C)[C@H]5CC[C@]43C)[C@@H]12 | 108% | 
